The whole screen tested about 340,000 compounds, of which about 2,500 (0.74%) were called active. The sample holds actives, similar compounds and a random draw of the others, so the mix is not that of the screen. Values without a mark were called inactive.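 Rule for the calls: active = inhibition above about 55% (limit read from the data); inactive = the rest.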
Test: blockers of Gli reporter signaling – luciferase luminescence, Sufu-KO-LIGHT cells, uHTS, primary screen (AID 588413);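 note: 0% = DMSO-treated cells and 100% = wells with medium but no cells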
Settings: Sufu-KO-LIGHT fibroblasts, at 5 µM, hits give high values

| SMILES | inhibition |
| --- | --- |
| O=c1ccn(Cc2ccccc2Cl)cc1 | 17% |
| COc1ccc(S(=O)(=O)N2CCCC(C(=O)NCCCn3ccnc3)C2)cc1OC (centres undefined) | 15.1% |
| COc1cccc(-n2cc3c(c2-c2ccccc2)c(=O)n(C)c(=O)n3C)c1 | 1.34% |
| Cc1ccsc1C(=O)OCC(=O)c1cc(C)n(CC2CCCO2)c1C (centres undefined) | 72.1% (active) |
| CC(=O)c1ccc(S(=O)(=O)NC2CC(=O)N(c3ccc4c(c3)OCCO4)C2)cc1 (centres undefined) | -3.34% |
| CCCCC(=O)N1CC2(C)CN(C(=O)CCCC)CC(C)(C1)C2=O | -15.8% |
| O=C(CS(=O)(=O)c1cn(Cc2cccc(F)c2)c2ccccc12)N1CCCCC1 | 9.01% |
| CC(C)(C)c1ccc(OC2=CS(=O)(=O)c3ccccc32)cc1 | -36.6% |
| CC1(C)CC2CC(C)(CN2c2ncnc3ccc(Br)cc23)C1 (centres undefined) | 62.2% (active) |
| Cc1nn(C(C)(C)C)c(OC(=O)CC(C)C)c1S(=O)(=O)c1ccccc1 | 12.6% |
| Cc1ccc2c(=O)cc(C(=O)NCCc3ccc(S(N)(=O)=O)cc3)oc2c1C | -18.4% |
| COCC(=O)Nc1ccc(Br)cc1 | -3.01% |
| Cc1ccc(O)c(NC(=O)COc2cc(C)ccc2C)c1 | 63.9% (active) |
| Cc1ccc(S(=O)(=O)N(Cc2cc3ccccc3[nH]c2=O)CC2CCCO2)cc1 (centres undefined) | 64.1% (active) |
| COc1ccc(C(=O)OCC(=O)NCC2CCCO2)cc1[N+](=O)[O-] (centres undefined) | -0.12% |
| CN(CC(=O)Nc1cccc(F)c1)C(=O)C1=COCCO1 | -13.3% |
| Cc1ccc(F)c(NC(=O)CCc2ccccc2)c1 | -20.7% |
| CC(C)=CCCC1(C)C=Cc2c(ccc3c2[nH]c2cc(O)c(C)cc23)O1 (centres undefined) | -3.46% |
| COCCN(C(=O)COC(=O)Cc1cccc(OC)c1)c1c(N)n(Cc2ccccc2)c(=O)[nH]c1=O | -12.3% |
| COc1ccc(C(=O)Nc2cccc(/C=C(/CCC(=O)O)c3nc4ccccc4s3)c2)cc1 | -20.1% |
| CC[n+]1c(C)n(-c2ccccc2)c2ccc(NC(C)=O)cc21 | 76.3% (active) |
| COc1ccc(C(=O)N2CCCC(C(=O)c3ccccc3OC)C2)cc1OC (centres undefined) | -11.7% |
| O=C(NCCS(=O)(=O)NCc1ccc(Cl)cc1)c1ccccc1 | -12.9% |
| CCOC(=O)c1ccc(S(=O)(=O)N(CCO)Cc2cc3cc(OC)c(OC)cc3[nH]c2=O)cc1 | 1.66% |

| SMILES | inhibition |
| --- | --- |
| CN1CCN(NC(=O)Nc2ccc(Br)cc2)CC1 | -5.05% |
| Cc1ccc(S(=O)(=O)N(C)C)cc1NC(=O)c1ccc(-n2cncn2)c([N+](=O)[O-])c1 | 5.99% |
| COc1ccc(CS(=O)/C(Cl)=C(/Cl)C(=O)Nc2ccc(OC)nc2)cc1 (centres undefined) | 68.1% (active) |
| CCCCNCCS(=O)(=O)NCc1ccccc1 | -0.46% |
| C=CC(=O)Nc1ccc(Nc2ccnc(Nc3ccc(N4CCN(C)CC4)cc3)n2)cc1 | 21.8% |
| COc1ccc(C(=O)NC2CC(C)(C)Cc3c2cnn3-c2ccccc2)c(OC)c1 (centres undefined) | 14% |
| C/C(=N\Nc1cccc(C(=O)O)c1)c1ccc2c(c1)Nc1ccccc1S2 | -35.5% |
| O=c1c2ccccc2nc2n1C(CSCc1cccc(C(F)(F)F)c1)CS2 (centres undefined) | 65.9% (active) |
| CCN(Cc1cc2cc(C)ccc2[nH]c1=O)S(=O)(=O)c1ccccc1 | 0.68% |
| COc1ccc(-n2c(SCC(=O)Nc3ccc4c(c3)OCO4)nnc2C(C)N2CCCCC2)cc1 (centres undefined) | 7.4% |
| Cn1nccc1C(=O)NC1CCCc2c1cnn2-c1ccccc1F (centres undefined) | 77.6% (active) |
| O=C(Cn1nnc(-c2ccccc2)n1)NC(=O)NC1CCCC1 | 0.46% |
| CCC1CCCCN1CCCNC(=O)Cn1nc(-c2ccccc2)ccc1=O (centres undefined) | 57% (active) |
| CN1C2CCC1CC(NC(=O)c1ccc([N+](=O)[O-])cc1)C2 (centres undefined) | -0.59% |
| CCNC(=S)NNC(=O)c1ccc2ncccc2c1 | -4.73% |
| c1ccc(Cc2cc[n+](Cc3ccccc3)cc2)cc1 | 20.7% |
| COC(=O)c1cc(=O)n(-c2c(Cl)cc(C(F)(F)F)cc2Cl)[nH]1 | 5.78% |
| COc1ccc(S(=O)(=O)Nc2ccccc2C(=O)N2CCCC2)cc1C | -10.7% |
| Nc1ccc(C(=O)N2CCN(S(=O)(=O)c3ccc(Cl)cc3)CC2)cc1[N+](=O)[O-] | 98.7% (active) |
| COc1ccc(C2=Nn3c(nnc3-c3ccccc3OC)SC2)cc1OC1CCCC1 | 67.1% (active) |
| Cn1cnc2c1c(=O)n(Cc1ccccc1C#N)c(=O)n2C | 6.5% |
| CCCN(C(=O)CSc1nnnn1C)c1c(N)n(Cc2ccccc2)c(=O)[nH]c1=O | -4.32% |
| COc1cccc(OCc2cc(C(=O)N3CCN(C(=O)c4ccco4)CC3)no2)c1 | -5.15% |
| CC(C)Oc1ccc(C(=O)NC(C)(C)CO)cc1 | -9.97% |

| SMILES | inhibition |
| --- | --- |
| CCN(CC(=O)Nc1ccc(OC)cc1)C(=O)CSCc1ccc(C)cc1 | -9.04% |
| CC(=O)Nc1ccccc1C(=O)C(=O)Nc1ccc(F)cc1 | -24.7% |
| CCc1ccc(C(=O)C(C)OC(=O)CN2C(=O)NC3(CCCC3)C2=O)cc1 (centres undefined) | -24.9% |
| COC(=O)c1sc(NC(=S)NC(=O)c2ccc(C)cc2)nc1C | -41.9% |
| CCOc1ccc(NC(=S)N2CCCCCC2)cc1 | -2.25% |
| CC(=O)N1CCCc2cc(S(=O)(=O)N3CCCC(C(=O)N4CCN(c5cccc(Cl)c5)CC4)C3)ccc21 (centres undefined) | 64.5% (active) |
| OCC1(Cc2ccccc2C(F)(F)F)CCN(Cc2cccc3cnccc23)CC1 | 25.5% |
| COc1ccc(OC)c(CN2C(=O)CCC2(C)C(=O)NC2CCCCCC2)c1 (centres undefined) | 23.4% |
| NS(=O)(=O)c1cc(Cl)c(Cl)c(S(N)(=O)=O)c1 | -6.05% |
| CC1(C)CC(N2CCN(C(c3ccccc3)c3ccccc3)CC2)=CC(=[N+]2CCCCC2)C1 | 89.2% (active) |
| CCS(=O)(=O)Nc1cc(C(=O)OC)ccc1C(=O)OC | -3.7% |
| CCc1ccc(C2C(C#N)=C(N)N(N(C)C)C3=C2C(=O)CCC3)s1 (centres undefined) | -0.42% |
| O=C(CSC(=S)N1CCCCC1)c1c(F)cccc1F | -23.9% |
| CC[C@H]1CN2CCc3cc(OC)c(OC)cc3[C@@H]2C[C@@H]1C[C@H]1NCCc2cc(OC)c(OC)cc21 | 71.3% (active) |
| COc1cc(C(=O)N2CCN(C3CCC(C)CC3)CC2)cc(OC)c1OC (centres undefined) | 5.83% |
| Cc1ccc(S(=O)(=O)N2CC(C)N(S(C)(=O)=O)C2)cc1 (centres undefined) | -2.13% |
| C=CCC1(CC=C)CCCN1C(=O)c1cc(COc2ccc(-n3cncn3)cc2)on1 | 77.8% (active) |
| CCCCn1c(SCC(=O)N2CCCC2=O)nc2cc(S(N)(=O)=O)ccc21 | 5.29% |
| COc1cc(C)cc(CN2CCC(Cc3ccccc3)CC2)c1O | 15.5% |
| COc1cccc(-n2cc(C(=O)O)c3ccccc3c2=O)c1 | 59.2% (active) |
| Cc1cc(C)n(-c2c(F)c(F)c(COC(=O)c3ccccc3)c(F)c2F)n1 | 6.99% |
| CCCCCN(C(=O)NC(=O)Nc1cccc(C)c1C)S(C)(=O)=O | -3.52% |
| O=C(NCCCN1CCCC1=O)C(=O)NCC1OCCN1S(=O)(=O)c1ccc(Br)cc1 (centres undefined) | 9.53% |
| Nc1ccc(N=Nc2ccccc2Cl)c(N)n1 | -22.2% |

| SMILES | inhibition |
| --- | --- |
| CC(C)c1ccc(C=NNc2ccc([N+](=O)[O-])cn2)cc1 | -110% |
| CCOC(=O)C1CCCN(C(=O)C2CCN(S(=O)(=O)c3ccc(Cl)c(C(F)(F)F)c3)CC2)C1 (centres undefined) | 3.88% |
| COc1ccccc1/C=C/CN1CCC(CO)(Cc2ccccc2)CC1 | 65.4% (active) |
| Cc1ccc(OS(=O)(=O)c2ccc(-c3csc(C)n3)s2)c(C)c1 | -1.77% |
| C=CCn1c(C)cc(C2=NNC(=NCC)SC2)c1C | 93% (active) |
| COc1ccc(C2=NS(=O)(=O)N(C)C(C(=O)N3CCCCC3)=C2)cc1 | 14.7% |
| COc1ccc(C)cc1NC(=S)N1CCOCC1 | 1.61% |
| Cn1c(N)c(C(=O)COC(=O)/C=C/c2ccc(OC(F)F)cc2)c(=O)n(C)c1=O | 5.01% |
| CCOC(=O)C1CCCN(CCSc2ccc(C)cc2)C1 (centres undefined) | 21.1% |
| CCOC(=O)c1ccccc1NC(=O)c1c(N)n(C)c(=O)[nH]c1=O | 5.02% |
| COc1ccc(CCNC(=O)C(=O)NCC2OCCN2S(=O)(=O)c2cccs2)cc1OC (centres undefined) | 1.51% |
| CCC(C)(C)NC(=O)C(c1ccc(O)cc1)N(Cc1ccco1)C(=O)CCC(=O)Nc1ccccn1 (centres undefined) | -4.35% |
| CCn1cc(C(=O)NCC2COc3ccccc3O2)c2cc(OC)c(OC)cc2c1=O (centres undefined) | 10.7% |
| COc1ccc(Nc2ncnc3ccc(Br)cc23)c(OC)c1 | 26.3% |
| O=C(c1snnc1-c1ccccc1)N1CCOCC1 | 9.83% |
| N=C1C(c2nc3ccccc3s2)=C(O)CN1NC(=O)c1ccc([N+](=O)[O-])cc1 | -3.9% |
| COc1ccc(-c2c(C#Cc3ccsc3)c3cc(-c4ccc(CN5CCOCC5)cc4)ccc3n2C)cc1 | 9.39% |
| CCOc1ccc(NS(=O)(=O)c2ccc(C)c(C(N)=O)c2)cc1 | 29.7% |
| CCCOc1ccc(Cn2c(O)cc(=O)[nH]c2=O)cc1 | 9.29% |
| CN(O)C(=S)c1ccccc1 | 82.7% (active) |
| Cc1ccc(SC(=O)COc2ccc(C)c(C)c2)cc1 | -16.4% |
| CS(=O)(=O)N1CCCC(C(=O)Nc2ccccc2C(F)(F)F)C1 (centres undefined) | -2.21% |

— PubChem BioAssay AID588413 (Sanford-Burnham Center for Chemical Genomics, 2011)
